From PubChem BioAssay
RPL19A-GFP yeast: yeast TOR pathway RPL19A-GFP modulation; 330,000 compounds, 0.3% hits; percent response vs DMSO, % at 10 µM; S. cerevisiae RPL19A-GFP strain, flow cytometry, 3 h; hits give low values;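 active means percent response vs DMSO below 50%; inconclusive means fewer than 70 events counted for the yeast strain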;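 further: median channel GFP fluorescence of the barcoded RPL19A-GFP strain; lower means less RPL19A-GFP as with rapamycin TOR inhibition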
CIT2 TOR yeast: modulators of TOR pathway CIT2-GFP in S. cerevisiae; S. cerevisiae CIT2-GFP strain, flow cytometry, 3 h; 100 means same as DMSO wells; GFP response vs DMSO, % at 10 µM; 320,000 compounds, 0.065% hits; AID 2029;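 active means GFP response relative to DMSO above a set limit, near the screen mean plus 3 SD, cut at about 150% in these data; inconclusive means Fewer than 70 cells measured for a yeast strain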;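 further: ratio of well median GFP fluorescence to mean of DMSO wells on the plate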
AGP1 TOR yeast: alters AGP1-GFP fluorescence in TOR pathway yeast screen; S. cerevisiae AGP1-GFP multiplex flow cytometry, 3 h; GFP as percent of DMSO wells; GFP response vs DMSO, % at 10 µM; 320,000 compounds, 0.02% hits;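 active means GFP response relative to DMSO above a set limit, near screen average plus 3 SD, cut at about 150% in these data; inconclusive means fewer than 70 cells counted for the yeast strain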;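 further: median GFP channel fluorescence of the gated AGP1 strain per well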
Myeloid diff MLP: compounds promoting myeloid differentiation; 360,000 compounds, 1% hits; calls only at 10 µM; ER-HoxA9 myeloid progenitors, lysozyme-GFP differentiation, flow cytometry; AID 624256;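 active means normalized GFP-positive differentiation at or above the plate's own cutoff, the solvent-only control mean plus 3 SD; inconclusive means no clear call, values can overlap the other calls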;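 further: cells exposed to compound for four days before flow analysis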
LAP4-GFP MLPCN: modulators of TOR pathway LAP4-GFP in S. cerevisiae. S. cerevisiae LAP4-GFP multiplex, flow cytometry GFP, 3 h; median GFP as percent of DMSO wells. 320,000 compounds, 0.34% hits. AID 2023. GFP response vs DMSO, % at 10 µM;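 active means GFP response vs DMSO above a set limit, about the screen mean plus 3 SD, cut at about 150% in these data; inconclusive means under 70 cell events counted for the yeast strain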
MEP2 TOR yeast: modulators of TOR pathway MEP2-GFP in S. cerevisiae; S. cerevisiae MEP2-GFP strain, flow cytometry GFP, 3 h; 100% = DMSO control level; GFP response vs DMSO, % at 10 µM; 330,000 compounds, 0.51% hits;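 active means GFP response versus DMSO above a set limit, roughly screen mean plus 3 SD, cut at about 180% in these data; inconclusive means fewer than 70 cells counted for a yeast strain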;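 further: median GFP fluorescence of the barcode-gated MEP2-GFP cells per well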
Of the large screens only hits and unclear results are named; the others gave an inactive call; [ ] = another dose, or the depositor's remark. Most compounds without a hit are left out; they make up all but 1.8% or so of the library.

CC(C)n1cnc2c(Nc3cccc(Cl)c3)nc(NCCCO)nc21	Myeloid diff MLP active
O=Cc1ccc(OCC(=O)NCC2CCCO2)cc1 (stereo unspecified)	none
Cc1cccc(Nc2nc(N)nc(-c3oc4ccccc4c3C)n2)c1	Myeloid diff MLP active
COc1ccc(S(=O)(=O)N2CCC(C(=O)NCC3CCCO3)CC2)cc1 (stereo unspecified)	none (no result: CIT2 TOR yeast)
O=C(CCCSc1nc2ccccc2[nH]1)Nc1nnc(-c2ccccc2)o1	Myeloid diff MLP active
O=C(CNC(=O)c1ccco1)N=Nc1c(O)[nH]c2ccc(Br)cc12	Myeloid diff MLP active
Cc1ccc(OCC(O)Cn2c(=N)n(Cc3ccccc3)c3ccccc32)cc1 (stereo unspecified)	Myeloid diff MLP active
Cn1c(=O)[nH]c(=O)c2c1nc(N1CCCCC1)n2CCCSc1nnnn1-c1ccccc1	none
Cc1cc(C(F)(F)F)c(C#N)c(SCC(=O)Nc2nc3ccccc3s2)n1	Myeloid diff MLP active
Cc1nc(N2CCC(C)CC2)c2oc3ccccc3c2n1	RPL19A-GFP yeast 48.8[may fluoresce violet], CIT2 TOR yeast inconclusive, MEP2 TOR yeast 251.9[may fluoresce violet] (no result: AGP1 TOR yeast)
Cc1sc2nc3ccc(NCc4ccco4)nn3c(=O)c2c1C	Myeloid diff MLP active
CC1CCc2c(sc3ncnc(SCC(=O)c4ccccc4)c23)C1 (stereo unspecified)	none
CCN1C(=O)N[C@@H](CCc2ccccc2)[C@@H](C(=O)OC)[C@H]1C	Myeloid diff MLP active
COc1cc(C2C(C#N)=C(N)N(c3ccc(F)cc3)C3=C2S(=O)(=O)CC3)ccc1O (stereo unspecified)	Myeloid diff MLP active
COc1cc(-n2c(N)c(C(=O)NCc3ccco3)c3nc4ccccc4nc32)cc(OC)c1OC	none
CCNC(=S)NNC(=O)c1csc(C)c1	none
c1ccc(CSc2ccc(-c3ccccn3)nn2)cc1	LAP4-GFP MLPCN 155
Cc1ccc(C2=NN(C(=O)CSc3nccn3C)C(c3ccco3)C2)cc1 (stereo unspecified)	Myeloid diff MLP active
O=C(NCC1CCCCC1)C1CCC(=O)N(CCc2cccc(F)c2)C1 (stereo unspecified)	none
Cc1ccc(C(=O)N/C(=C\c2ccco2)C(=O)NCC2CCCO2)cc1C (stereo unspecified)	none
CCOc1ccc(S(=O)(=O)N2CCC(C(=O)Nc3ccc(C)c(S(=O)(=O)N4CCOCC4)c3)CC2)cc1	Myeloid diff MLP active (no result: RPL19A-GFP yeast, CIT2 TOR yeast, AGP1 TOR yeast, LAP4-GFP MLPCN, MEP2 TOR yeast)
C/C(=N\NC(=O)c1cccc(C)c1O)c1ccc(NC(=O)Cc2ccccc2)cc1	Myeloid diff MLP inconclusive
CCc1ccc(C2=NN(C(C)=O)C(c3ccco3)C2)cc1 (stereo unspecified)	RPL19A-GFP yeast 43[may fluoresce violet], CIT2 TOR yeast inconclusive, AGP1 TOR yeast inconclusive, LAP4-GFP MLPCN 156[may fluoresce violet]
CCCCNC(NCCCC)=C(S(=O)(=O)CC)S(=O)(=O)CC	CIT2 TOR yeast inconclusive, AGP1 TOR yeast inconclusive, MEP2 TOR yeast 230[may fluoresce violet]
Cc1ccc(Nc2ncnc(Cl)c2N)cc1	none (no result: RPL19A-GFP yeast, CIT2 TOR yeast, AGP1 TOR yeast, LAP4-GFP MLPCN, MEP2 TOR yeast)
CN(C)/C=C/C(=O)c1cnc(-c2ccc(Cl)cc2)s1	none
O=c1[nH]c(=S)[nH]c2c1C(c1ccc(Br)cc1)c1c([nH]c(=S)[nH]c1=O)O2	none
CCCCNc1c(-c2ccc(SC(C)CC)cc2)nc2ccccn12 (stereo unspecified)	LAP4-GFP MLPCN 162
C/C(=N\NC(=O)c1cc(Br)ccc1O)c1ccccn1	none
CC(=O)c1c(C)n([O-])c2cc(F)c(F)cc2[n+]1=O	Myeloid diff MLP active
COc1ccc(NC(=O)c2c(-c3ccccc3)noc2C)c(OC)c1	none
CC1CC(C)CN(C(=O)CN2C(=O)NC3(CCCCCC3)C2=O)C1 (stereo unspecified)	none
CCOC(=O)CCSc1nc(C)cc(C(F)(F)F)c1C#N	Myeloid diff MLP active
CC(=O)Nc1sc(N/N=C/c2ccc(C)cc2)nc1-c1ccc(C)cc1	none
COc1cccc(/C=N/NC(=O)c2c(-c3ccccc3)noc2C)c1OC	none
C=CCn1c(SCc2cc(=O)n3cc(C)ccc3n2)nnc1-c1cccc(C)c1	none
CC1(c2ccccc2)NC(=O)N(CC(=O)Nc2ccc(Cl)c(S(=O)(=O)N3CCCCC3)c2)C1=O (stereo unspecified)	Myeloid diff MLP active
COc1ccc(/C=N/Nc2nc(=O)[nH]nc2C)cc1[N+](=O)[O-]	none
CN1CCCN(S(=O)(=O)c2cccc(C(F)(F)F)c2)c2nc3ccccc3nc21	Myeloid diff MLP active
COCCCNc1c2c3c(cccc3[nH]c1=O)C(=O)c1ccccc1-2	Myeloid diff MLP active
COc1cc2[nH]c(Cl)c([N+](=O)[O-])c2cc1OC	CIT2 TOR yeast inconclusive, MEP2 TOR yeast 272.6[may fluoresce violet]
COc1ccccc1N(C)S(=O)(=O)c1ccc(C(=O)NC(C)c2ccccc2)cc1 (stereo unspecified)	none
COc1cnc(-c2ccccn2)nc1N(C)C	Myeloid diff MLP active
COC(=O)c1ccccc1NC(=O)c1cnn2c(C)cc(C)nc12	none
O=C(Nc1nnc(Cc2c[nH]c3ccccc23)s1)c1ccc(Cl)cc1Cl	Myeloid diff MLP active
CN(C)c1ccc(/C=C(\C#N)C(=O)Nc2nc3c(s2)CCN(Cc2ccccc2)C3)cc1	Myeloid diff MLP active
CCOC(=O)Cc1csc(NC(=O)Cn2cnc3c2c(=O)n(C)c(=O)n3C)n1	none
O=C(OC(c1ccc(NS(=O)(=O)c2ccccc2)cc1)(C(F)(F)F)C(F)(F)F)c1ccccc1	MEP2 TOR yeast 193.8
COc1ccccc1-c1nnc(SCC(=O)Nc2ccc(Cl)cc2Cl)o1	none
CCCCNC(=O)CSc1nc2ccc(N3CCOCC3)cc2c(=O)n1Cc1ccc(OC)cc1	none (no result: RPL19A-GFP yeast, CIT2 TOR yeast, AGP1 TOR yeast, LAP4-GFP MLPCN, MEP2 TOR yeast)
C[C@@H]1CN([C@@H](C)CO)C(=O)c2cc(C#CC3CCCCC3)cnc2O[C@@H]1CN(C)S(=O)(=O)c1ccc(F)cc1	none (no result: RPL19A-GFP yeast, CIT2 TOR yeast, AGP1 TOR yeast, LAP4-GFP MLPCN, MEP2 TOR yeast)
Cc1ccc(/C=C/C(=O)NC2CCCCCCC2)o1	LAP4-GFP MLPCN 169.5
O=C(COc1ccc([N+](=O)[O-])cc1)Nc1ccc2c(c1)nc1n2CCOC1	RPL19A-GFP yeast 11[may fluoresce violet], CIT2 TOR yeast inconclusive, AGP1 TOR yeast inconclusive, Myeloid diff MLP active, MEP2 TOR yeast 203[may fluoresce violet]
CCOC(=O)c1ccccc1NC(=O)COC(=O)c1cc([N+](=O)[O-])ccc1N1CCOCC1	none
O=C(C1CCCC1)N1CCN(S(=O)(=O)c2ccc(Cl)cc2)CC1	none
Cc1[nH]c2ccccc2c1C(=O)NS(=O)(=O)Nc1ccc(F)cc1	Myeloid diff MLP active
